Assay outcomes as filed in PubChem.
The list is not random: actives were taken first. Their share in the collection is about 2.8%.
MBNL1 CUG block = MBNL1-poly(CUG) RNA binding inhibition; Q9NR56; TR-FRET MBNL1-His/biotin-(CUG)12 binding, 665/545 ratio; Potency, µM (doses to about 57.5 µM), inactives show at the top dose activity change, negative = inhibition, most hits filed as inhibitors; actives 0.036% (n = 280,000); AID 2675; active means well fitted inhibition curve with a large enough effect in the signal ratio, with a control signal flat, not every such curve was filed as active; inconclusive means small, poorly fitted or top-dose-only effect, or effect the other way, or a change in a side signal; inactive means no such curve, though single readings can be large or run the other way; the % refers to the signal ratio; further: potency means the concentration at half of the fitted maximal effect; on the % scale 0 is the no-effect control and ±100 the full control effect
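TR-FRET readout: Ex 340 nm, 665/545 nm emission ratio, normalized to buffer-only (basal) and MBNL1-(CUG)12 controls. Complex of MBNL1-His with Biotin-(CUG)12, compounds 92 nM–58 uM, incubated 60 min at room temperature.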
D3 ag = D3 dopamine receptor (human) agonism; actives 0.58% (n = 410,000); P35462; D3R DiscoveRx beta-arrestin cells, luminescence, 90 min; max activation, %; in the data active means max activation above about 30%; further: 0% is about no effect
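Cells at 1500/well, incubated overnight, then treated with pinned compounds (dopamine as control) for 90 min at 37 degrees C. DiscoveRx reagent added for 30 - 60 minutes at room temperature; luminescence read.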
DRD3 antagonist = D3 dopamine receptor (human) antagonism. D3R cells, DiscoveRx beta-arrestin luminescence, antagonist mode; stronger effect = lower value. actives 2.5% (n = 360,000). max response, negative = inhibition, %; in the data active means max response below about -50%; inconclusive means no clear call, values can overlap the other calls; further: on the % scale 0 is the no-effect control and ±100 the full control effect
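Cells plated overnight at 1500 cells/well, then exposed to library compounds with dopamine controls for 90 minutes at 37 degrees C. DiscoveRx reagent added for 30–60 minutes at room temperature; luminescence read, quantitative HTS format.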
a7 integrin act = activates integrin-mediated alleviation for muscular dystrophy; alpha7betagal myoblasts, beta-gal FDG fluorescence, 48 h; actives 0.064% (n = 350,000); Potency, µM (titrated, usually from 38.3 µM), without a hit: top-dose activation, usual class: activators;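 further: potency means the concentration at half of the fitted maximal effect; 100% = response of the positive control SU9516; nearly all actives have a fitted effect of over 60% in size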
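Alpha7betagal+/- myoblasts (passage 13) were plated 16-24 hr, then exposed to compounds (1:260 dilution of DMSO stock) for 48 hours at 37C. After MPER lysis, β-galactosidase reporter activity was read as FDG fluorescence (ex 480/em 540) after 30 minutes.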
CBFb-RUNX1 inh = CBF-beta/RUNX1 interaction disruption; Potency, µM (titrated, usually from 59.8 µM), without a hit: top-dose activity, negative = inhibition, actives largely listed as inhibitors; Q01196+Q13951; AlphaScreen CBFb-His/RUNX1-biotin binding, biochemical; 230,000 tested, under 10 active; further: % of control where 0% means no effect
Target sequence (Q01196 whole entry, looked up): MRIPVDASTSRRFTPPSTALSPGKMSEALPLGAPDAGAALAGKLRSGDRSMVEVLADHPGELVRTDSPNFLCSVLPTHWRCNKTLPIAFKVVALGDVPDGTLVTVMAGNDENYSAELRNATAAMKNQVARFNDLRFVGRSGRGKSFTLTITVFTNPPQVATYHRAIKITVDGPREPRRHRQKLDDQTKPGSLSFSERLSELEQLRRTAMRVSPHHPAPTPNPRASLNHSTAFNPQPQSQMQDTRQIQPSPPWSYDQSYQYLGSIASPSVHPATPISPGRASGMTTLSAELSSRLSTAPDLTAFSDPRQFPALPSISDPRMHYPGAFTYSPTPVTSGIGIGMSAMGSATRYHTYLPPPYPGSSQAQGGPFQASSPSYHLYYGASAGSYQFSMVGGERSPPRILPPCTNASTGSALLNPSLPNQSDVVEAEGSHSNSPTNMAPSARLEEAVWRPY
Target sequence (Q13951 whole entry, looked up): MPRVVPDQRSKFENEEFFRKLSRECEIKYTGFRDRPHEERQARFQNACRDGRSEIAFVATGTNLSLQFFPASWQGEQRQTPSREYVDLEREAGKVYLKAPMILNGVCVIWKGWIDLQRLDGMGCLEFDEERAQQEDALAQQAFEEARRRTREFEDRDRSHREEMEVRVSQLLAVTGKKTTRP
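CBFb-His/RUNX1-biotin, 30 nM each, preincubated 20 min RT; compound 15 min RT; Ni + streptavidin beads 50 ng each, 90 min RT; AlphaScreen read.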
PTHR1 ag = agonists of human PTHR1 parathyroid hormone receptor | actives 0.075% (n = 410,000) | Q03431 | HEK293 GP2 PTHR1 cells, GloSensor cAMP luminescence, 1 h | Potency, µM (highest dose often 115 µM), for the others: at the highest dose activation, hits mostly activators; further: potency means the concentration at half of the fitted maximal effect; nearly all actives have a fitted effect of over 55% in size
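HEK-293-derived GP2 cells expressing PTHR1 and a GloSensor cAMP reporter, 3,000/well, plated overnight, given luciferin plus IBMX (each 0.5 mM as added) for 1 h at 37 °C, then compound for 1 h at 37 °C. Luminescence was read after 15 min at room temperature.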
An asterisk follows results filed as active; i = inactive; ? = inconclusive; nt = no result shown; [ ] = dose if it differs, or a comment. Unless noted, the call rests on the fitted dose curve; in most records, active means well fitted curve in the direction sought with a large enough effect; inconclusive means small, poorly fitted or top-dose-only effect, or another doubt; inactive means no such curve, though single readings can be large; an effect the other way counts as inactive or inconclusive.

SMILES | MBNL1 CUG block | D3 ag | DRD3 antagonist | a7 integrin act | CBFb-RUNX1 inh | PTHR1 ag
O=C(Nc1nc2n(n1)C(c1ccc(Cl)cc1)CC(c1ccc(Cl)cc1)N2)c1ccco1 (stereo not drawn) | ? | -11.5 | -53.5* | 12.1% | -8.1% | i
O=C(c1cccc(S(=O)(=O)N2CCOCC2)c1)N1CCN(S(=O)(=O)c2cccc([N+](=O)[O-])c2)CC1 | nt | -1.0 | 10.2 | -10.5% | nt | i
Cc1cc(C)nc(NC(=O)c2ccc(Cl)cc2Cl)n1 | 10.2% | 5.6 | -4.4 | 10µM* | 1.7% | i
COCCOC(=O)c1c(C)nc(SCC(=O)Nc2cccc3ccccc23)c(C#N)c1-c1ccco1 | 10.2% | -2.1 | -65.3* | -29.7% | 2.1% | -1.5%
O=P(O)(O)OC(Cn1cncn1)(Cn1cncn1)c1ccc(F)cc1F | nt | 6.2 | nt | nt | nt | nt
CCN(CC)CCNC(=O)C(=O)Nc1c2c(nn1-c1ccc(F)cc1)CSC2 | nt | 1.7 | nt | nt | nt | -24.8%
Cc1ccc2c(c1)/C(=N/OS(=O)(=O)c1ccccc1)CCS2 | nt | -1.5 | 12.4 | 2.3% | nt | -4.5%[57.5 µM]
Cc1cccc(OCC(O)CN2CCN(c3ccccn3)CC2)c1C (stereo not drawn) | 2.4% | 68.5* | -20.8 | ? | nt | i
Cc1ccc(N=C(N)N=C(N)N)c(C)c1 | 0.2% | -10.0 | -27.4 | -12.5% | 10.4% | -20.8%
O=C(OC[C@H]1O[C@](O)(COC(=O)c2cccnc2)[C@@H](OC(=O)c2cccnc2)[C@@H]1OC(=O)c1cccnc1)c1cccnc1 | nt | -7.6 | nt | nt | nt | nt
Cc1ccccc1C(=O)N1[C@@H](C(C)C)COc2cc(Br)ccc2S1(=O)=O | nt | 34.8* | 14.6 | 3.9% | nt | -74.6%
O=C(O)c1ccc(NC(C(=O)c2ccccc2)c2ccccc2)cc1 (stereo not drawn) | nt | -9.6 | -11.7 | 12.1% | nt | -9.9%
CCOc1cc(CN2CCN(C(=O)c3ccco3)CC2)ccc1OC | 0.7% | 43.7* | ? | -8.2% | 18.1% | i
c1ccc(Cn2nnnc2C(c2cccs2)N2CCc3ccccc3C2)cc1 (stereo not drawn) | 0.8% | -11.2 | -68.5* | 39.8% | 13.7% | i
COC(=O)c1ccc2c(=O)n(NC(C)=O)c(=S)[nH]c2c1 | 8.7% | -14.7 | 11.0 | 14.6% | 7.7% | i
C=CCN1C(=O)/C(=C\C=C2\N(C)c3ccccc3C2(C)C)SC1=S | 4.4% | -6.6 | -20.0 | -21.5% | -5.0% | -7.5%
C=CCOc1cccn2c(N(C=O)Cc3ccc(OC)cc3)c(CC)nc12 | nt | 1.7 | -12.4 | nt | nt | i
CC(C)(C)c1ccc(C(=O)Nc2ccc(O)c3c(=O)cc(-c4ccccc4Cl)oc23)cc1 | -0.9% | 119.3* | 32.8 | 15.3% | 7.6% | i
O=C(O)[C@@H]1[C@H]2C[C@H]3c4[nH]c5ccccc5c4CCN3C[C@@H]2CC[C@@H]1O | nt | -70.6 | -61.0* | nt | nt | i
CCOC(=O)c1c(C)[nH]c(C)c1S(=O)(=O)N1CCCC(C(=O)Nc2ccc(C)c(N(C)C)c2)C1 (stereo not drawn) | nt | 1.6 | nt | nt | nt | i
O=C(Nc1c(-c2ccc3c(c2)OCO3)[nH][nH]c1=O)c1ccccc1 | nt | -8.1 | -91.9* | nt | nt | -16.3%
CC(=O)C(=Cc1ccc(-c2ccccc2)cc1)C(=O)c1ccccc1 | nt | -9.6 | -53.1* | nt | nt | -50.0%
Cc1ccc(-c2nc(NCc3ccco3)c3ccccc3n2)cc1 | nt | -0.4 | 9.5 | -13.7% | 15.3% | -42.4%
COc1cc2c(cc1OC)[C@@H](c1ccccc1)CN(C)CC2 | nt | -11.8 | nt | nt | nt | nt
O=c1ccc2cc([N+](=O)[O-])c(CCO)cc2o1 | ? | 5.2 | -52.2* | 7.4% | nt | i
SMILES | MBNL1 CUG block | D3 ag | DRD3 antagonist | a7 integrin act | CBFb-RUNX1 inh | PTHR1 ag
Cn1nnnc1SCC(=O)Nc1nc(-c2ccccc2)c(-c2ccccc2)o1 | 11.8% | -6.9 | -52.6* | 4.1% | -4.8% | i
O=C(OCn1ncc(Cl)c(Cl)c1=O)c1ccc(C(F)(F)F)cc1 | 25.2% | 1.1 | -85.3* | -70.0% | -3.2% | i
O=C(NCC1COc2ccccc2O1)c1cccc(S(=O)(=O)N2CCOCC2)c1 (stereo not drawn) | nt | 0.9 | -61.4* | -1.4% | nt | -28.8%
CCSc1nnc(NC(=O)C(C)(C(F)(F)F)C(F)(F)F)s1 | -15.8% | -2.4 | -11.4 | 17.7% | 4.8% | -26.3%
CCC(=O)N1CCc2cc(S(=O)(=O)NCCC(=O)N3CCN(c4cccc(C)c4)C(C)C3)ccc21 (stereo not drawn) | 1.6% | 0.9 | 18.3 | ? | nt | -17.1%
O=C(c1ccc([N+](=O)[O-])cc1)N1CCc2ccccc21 | nt | -27.4 | -55.5* | -31.9% | nt | i
COc1cccc(N2CC(NS(=O)(=O)c3ccc4ccccc4c3)CC2=O)c1 (stereo not drawn) | nt | 0.0 | 3.6 | 13.6% | nt | -18.5%
CC(=O)Nc1ccc(-c2ccnc3c2CC(C(=O)Nc2ccc(Cl)c(C(F)(F)F)c2)O3)cc1 (stereo not drawn) | nt | -9.3 | -66.4* | nt | nt | i
Cc1nc(NCCc2ccc(O)cc2)c2nnn(Cc3ccccc3)c2n1 | 0.2% | -14.3 | -82.5* | -13.1% | nt | -6.6%
CCOC(=O)N1CCN(C(=O)COc2ccc3c(c2)C(=O)CC(C)(C)O3)CC1 | 17.5% | -16.1 | 0.0 | -39.4% | -4.6% | 15.0%
O=C(CCN1C(=O)C2C3CC(C(Br)C3Br)C2C1=O)OCC(=O)c1cccc([N+](=O)[O-])c1 (stereo not drawn) | 12.1% | -15.8 | -10.4 | 14.7% | nt | i
C[C@H]1C(c2ccc(F)cc2)=NN(c2ccccc2)[C@@H]1CO | nt | 35.5* | 9.7 | 15.9% | ? | i
CNC(=S)N/N=C/c1ccc(N(C)C)cc1 | 8.8% | 4.8 | -10.1 | 5.6% | -8.6% | i
O=c1cc(C(F)(F)F)[nH]c2ccc(OC(F)(F)F)cc12 | nt | 32.6* | 30.5 | 3.6% | 18.2% | -29.3%
CC1CCCC(NC(=O)Cn2cc(Br)ccc2=O)C1C (stereo not drawn) | nt | 0.0 | -23.3 | -5.7% | nt | -34.8%
C[C@@H]1CN([C@H](C)CO)C(=O)c2cc(NS(=O)(=O)c3cn(C)cn3)ccc2O[C@H]1CN(C)C(=O)Nc1ccccc1 | nt | 0.8 | -11.3 | -7.1% | nt | i
CCCC(=O)N1CCCC1(C)C(=O)Nc1cc(OC)c(OC)c(OC)c1 (stereo not drawn) | nt | 7.1 | 0.0 | nt | nt | i
Cc1oc(-c2ccc(Cl)cc2)[n+]([O-])c1C | -3.4% | -2.1 | -66.7* | 9.0% | 3.0% | -22.4%[57.5 µM]
NCCC[C@H](N)C(=O)O | nt | 0.9 | nt | nt | nt | nt
CC(Oc1ccc(Cl)cc1Cl)C(=O)Nc1ccncc1 (stereo not drawn) | 0.5% | 3.5 | 31.2 | -49.5% | 4.7% | -12.9%
CC[C@H](C)[C@H](N)C(=O)O | nt | -12.6 | nt | nt | nt | nt
